Screening data: PubChem, National Center for Advancing Translational Sciences (NCATS)
HPGD block: blocks human HPGD enzyme activity | purified HPGD, NADH fluorescence kinetic, PGE2 substrate | Potency, µM, hits mostly inhibitors | 150,000 tested, 4.3% active | AID 894
Target sequence (P15428 whole entry, looked up): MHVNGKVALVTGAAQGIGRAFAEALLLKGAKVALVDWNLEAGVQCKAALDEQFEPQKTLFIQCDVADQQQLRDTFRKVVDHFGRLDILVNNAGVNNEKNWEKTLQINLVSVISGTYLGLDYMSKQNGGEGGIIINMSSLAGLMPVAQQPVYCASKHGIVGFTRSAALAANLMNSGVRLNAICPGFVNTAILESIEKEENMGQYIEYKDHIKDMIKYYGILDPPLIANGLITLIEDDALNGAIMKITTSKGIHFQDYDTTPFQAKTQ
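NADH formation kinetics: reaction with 30 uM PGE2 and 1 mM NAD+ (final), 20 nM enzyme, Tris-HCl pH 8 with Tween 20, after 15 min compound preincubation at room temperature. Fluorescence change, last versus first of five reads.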
PNC assembly inh: perinucleolar compartment assembly inhibition | activity change (PNC), negative = inhibition, % at 10 µM | 140,000 tested, 3.1% active | PC3M PTB-GFP, PNC prevalence imaging, 16 h; active compounds read low;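 active = readout at or below -70, meaning at least 70% loss of cells showing the perinucleolar compartment, a nuclear body marking cancer cells; inconclusive = readout between -30 and a set limit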
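PC3M cells stably expressing PTB-GFP, 750–1000 cells/well, treated 16 h at 37 °C with compound (23 nl of library stock), in duplicate. After paraformaldehyde fixation and Hoechst stain, imaged at 20x; PNC prevalence scored by image analysis.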
HTT ATP protect: Huntington cell model cytoprotection by ATP luminescence; PC12 HTT-Q103 induced, cytoprotection, ATP luminescence, 40 h; Potency, µM (titrated, usually from 56.4 µM), usual class: activators; 230,000 tested, 0.14% active; AID 1471; active = well fitted curve in the direction sought with a large enough effect; inconclusive = small, poorly fitted or top-dose-only effect, or another doubt; inactive = no such curve, though single readings can be large; an effect the other way counts as inactive or inconclusive; note: nearly all actives have a fitted effect of over 45% in size
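PC12 cells with ecdysone-inducible HTT exon 1 Q103-GFP, induced with 100 nM tebufenozide and co-treated with library compounds in a dose series (1536-well, 1500 cells/well). Cytoprotection read as ATP content by ATPlite luminescence.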
HttQ103 aggreg: mutant huntingtin aggregation inhibition; AID 1688; PC12 HttQ103-GFP aggregates, Acumen cytometry, 40 h; Potency, µM (doses to about 46.1 µM), hits mostly inhibitors; 220,000 tested, 1.1% active; active = well fitted curve in the direction sought with a large enough effect; inconclusive = small, poorly fitted or top-dose-only effect, or another doubt; inactive = no such curve, though single readings can be large; an effect the other way counts as inactive or inconclusive; note: nearly all actives have a fitted effect of over 60% in size
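Read-out: GFP aggregate count by laser scanning cytometer (488 nm excitation, 500-530 nm emission, 1–25 µm objects >6 SD above background). Cells: PC12, inducible HTTex1-Q103-GFP, 100 nM tebufenozide; compounds titrated.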
GoLoco inh red: blocks human Gai1 binding to RGS12 GoLoco peptide, red readout; Gai1:RGS12 GoLoco peptide FP, rhodamine, 10 min; Potency, µM (doses to about 61.6 µM), usual class: inhibitors; 230,000 tested, 0.44% active; AID 880; active = well fitted inhibition curve with a large enough effect, not every such curve was filed as active; inactive = no such curve, though single readings can be large or run the other way; note: nearly all actives have a fitted effect of over 30% in size
ALDH1A1 inh: inhibitors of human aldehyde dehydrogenase 1A1; Potency, µM (top dose mostly 75.3 µM), hits mostly inhibitors; P00352; Purified ALDH1A1, NADH fluorescence, propionaldehyde substrate; 220,000 tested, 7.3% active
Target sequence (P00352 whole entry, looked up): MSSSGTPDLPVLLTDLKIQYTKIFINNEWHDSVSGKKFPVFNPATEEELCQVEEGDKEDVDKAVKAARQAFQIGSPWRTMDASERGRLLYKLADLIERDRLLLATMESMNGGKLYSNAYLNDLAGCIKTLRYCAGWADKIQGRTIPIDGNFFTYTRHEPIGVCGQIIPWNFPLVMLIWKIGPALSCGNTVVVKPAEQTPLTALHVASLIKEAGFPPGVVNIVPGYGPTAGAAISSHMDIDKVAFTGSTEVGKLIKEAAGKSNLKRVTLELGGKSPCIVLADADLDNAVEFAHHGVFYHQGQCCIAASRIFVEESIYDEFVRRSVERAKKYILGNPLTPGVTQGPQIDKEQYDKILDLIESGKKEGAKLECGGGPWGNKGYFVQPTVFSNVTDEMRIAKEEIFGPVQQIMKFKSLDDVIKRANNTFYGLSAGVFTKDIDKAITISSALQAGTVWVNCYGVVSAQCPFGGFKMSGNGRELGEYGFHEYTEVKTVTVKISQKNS
A number is an active result; i = inactive; ? = inconclusive; nt = not tested or not shown; [ ] = dose if it differs, or a comment. Shown are actives, neighbours in structure and some others; about 11% of the full set was active somewhere. Unless noted, calls come from the whole dose curve; as a rule, active = well fitted inhibition curve with a large enough effect (not every such curve was filed as active); inconclusive = small, poorly fitted or top-dose-only effect, or another doubt; inactive = no such curve, though single readings can be large or run the other way.

SMILES	HPGD block	PNC assembly inh	HTT ATP protect	HttQ103 aggreg	GoLoco inh red	ALDH1A1 inh
Cc1cc(C)nc(/N=C2\NC(=O)CC(C(=O)O)N2c2ccc(Oc3ccccc3)cc2)n1 (stereo not given)	13µM	?	i	i	i	i
Cc1cc(C(=O)N2CCN(C(c3ccccc3)c3ccccc3)CC2)no1	i	i	i[10 µM]	i	i	i
Cc1ccccc1-n1c(SCC(=O)Nc2ccccc2)nc2nc3c(cc2c1=O)CCCC3	i	i	i[10 µM]	i	i	7.9µM
CN1CCN(c2ncc3ncc(=O)n(C[C@H]4CCCO4)c3n2)CC1	nt	nt	i	nt	i	?
COC(=O)c1c(CSc2ccc(Cl)cc2)noc1C(=O)NCc1ccco1	22µM	i	i	i	i	?
COc1cc2c(=O)n(Cc3ccco3)c(=O)n(CC(=O)c3cccc(Br)c3)c2cc1OC	i	?	i	i	i	1.1µM
COCCn1c(=O)c(-c2cc(F)cc(F)c2)nc2cnc(Oc3cccc(Cl)c3)nc21	?	nt	i	nt	i	?
CC1CCCC(C)N1C(=O)Cn1cc(/C=C2/C(=O)Nc3ccccc32)c2ccccc21 (stereo not given)	i	i	i	i	6.3µM	i
Cc1ccc(N=Nc2c(O)c3ccccc3[nH]c2=O)c(S(=O)(=O)N(C)C)c1	i	nt	i[10 µM]	i[9.22 µM]	i[14.2 µM]	14µM
Cc1cc2ccc(=O)oc2cc1OC[C@@H](O)C(C)(C)O	?	nt	i[1.9 µM]	nt	i	?
FC(F)(F)c1cccc(NC(=S)Nc2cccc(NC(=S)Nc3cccc(C(F)(F)F)c3)n2)c1	nt	nt	i[10 µM]	i[9.22 µM]	i	25µM
c1csc(-c2nc3nc4ccccc4nc3n2Cc2ccc3c(c2)OCO3)c1	?	?	i[10 µM]	i	i	?
COc1ccc(CN(CCC#N)C(=S)NC(=O)c2ccccc2)cc1	i	i	i	i	i	25µM
CCOC(=O)C(C)N1N=C(/C=C/c2ccc(OC)cc2)CCC1=O (stereo not given)	i	i	i	i	i	i
COc1ccc([N+](=O)[O-])cc1/C=N/NC(=O)CNC(=O)C(c1ccccc1)c1ccccc1	i	i	i[10 µM]	i	i	?
Cc1ccccc1Cn1cnc2c(nnn2Cc2ccc(F)cc2)c1=O	i	?	i[10 µM]	i	i	i
CSC1=NCCN1C(=O)c1ccc2c(c1)OCO2	nt	i	i	i	nt	11µM
Cc1ccccc1-c1nc(Nc2ccncc2)c2ccccc2n1	nt	nt	i	nt	i	?
Cc1onc(-c2ccccc2)c1C(=O)Nc1ccc(S(=O)(=O)N2CCCCC2)cc1	i	i	i	i	i	i
COc1cc(/C=C(\C#N)C(=O)NCCc2ccccc2)cc(OC)c1O	nt	nt	i	i	i	i
CCOC(=O)[C@H](CCc1ccccc1)N[C@@H](C)C(=O)N1C(=O)N(C)C[C@H]1C(=O)O	nt	nt	i	i	nt	nt
CCC(C)CCCCC(=O)N[C@@H](CCN)C(=O)N[C@H](C(=O)N[C@@H](CCN)C(=O)N[C@H]1CCNC(=O)C([C@@H](C)O)NC(=O)[C@@H](CCN)NC(=O)[C@H](CCN)NC(=O)[C@H](CC(C)C)NC(=O)[C@@H](CC(C)C)NC(=O)[C@H](CCN)NC1=O)[C@@H](C)O (stereo not given in full)	i	nt	i	nt	i	i
O=C1CCC/C(=N/NC(=O)c2sc3ccccc3c2Cl)C1	nt	nt	i[10 µM]	i[9.22 µM]	i	nt
C=CCOc1ccc(/C=N/O)cc1Cl	i	i	i[10 µM]	i	i	i
N#Cc1cccc(-c2ccc3ncnc(NCc4cccnc4)c3c2)c1	?	nt	i	nt	i	?
SMILES	HPGD block	PNC assembly inh	HTT ATP protect	HttQ103 aggreg	GoLoco inh red	ALDH1A1 inh
CC1(C)CC[C@]2(C(=O)O)CC[C@@]3(C)C(=CCC4[C@@]5(C)CCC(O)[C@@](C)(CO)C5CC[C@@]43C)C2C1 (stereo not given in full)	i	nt	nt	nt	i	i
COC(=O)CCC(=O)OC1(C)C(=O)C=C2C=C(CCCNC(=O)OC(C)(C)C)OC=C2C1=O (stereo not given)	i	nt	i	nt	i	i
CCCCCOc1ccc(Br)cc1/C(C)=N/NC1=NCCN1	i	-88	i[1.9 µM]	?	i	i
Cc1ccc(CNC(=O)C2CCN(S(=O)(=O)c3cccs3)CC2)o1	i	?	i[10 µM]	?	i	14µM
CNS(=O)(=O)c1cccc(C(=O)OCc2cc(C(C)=O)ccc2OC)c1	nt	nt	i	i	i	?
OC1C=C2CCN3Cc4cc5c(cc4C(C1O)C23)OCO5 (stereo not given)	i	nt	i	nt	i	i
Clc1ccc(OCCCNCc2ccccc2)c(Br)c1	i	-89.3	i	i	i	i
COc1ccc(NC(=O)C(=O)NCc2ccncc2)c(OC)c1	i	i	i[10 µM]	i	i	i
Cc1c(CN(C)C(=O)c2sc3cc(Cl)ccc3c2Cl)cnn1C	20µM	i	i	?	i	?
CC(=O)c1oc2ccccc2c1NC(=O)CN1CCCCC1	i	?	i[10 µM]	i	i	i
c1ccc2sc(Cc3nnc4n3CCCCC4)nc2c1	i	-82	i	i	i	i
O=Cc1ccccc1OCCOc1ccccc1C=O	?	i	i[10 µM]	35µM	i	20µM
O=C(O)/C=C/C(=O)Nc1cccc(C(F)(F)F)c1	i	?	i[1.9 µM]	i	i	20µM
CCOc1ccccc1NC(=O)COC(=O)CNS(=O)(=O)c1ccc(C)cc1	i	-116.4	i[10 µM]	i	i	i
COC(=O)c1cc2oc(C)cc2n1CC(=O)N1CCCc2ccccc21	i	i	i	i	i	20µM
N#CC12CCCCC1CC1CCCCC1(C#N)N2Cc1cccnc1 (stereo not given)	i	-86.6	i	i	i	i
CCCNC(=O)Nc1ccc(NC(C)=O)cc1	nt	nt	i	i	i	i
O=C(NC1CCCC1)c1cnn2c(C(F)(F)F)cc(-c3ccc4c(c3)OCO4)nc12	i	?	i	i	i	i
Cc1noc(C)c1COc1ccc(C(=O)OCc2nnc(-c3ccc(Cl)cc3)o2)cc1	nt	-83.6	i	i	nt	i
COc1ccc(CNc2ncnc3ccc(-c4ccccc4OC)cc23)c(OC)c1	nt	nt	i	nt	i	?
NC(=O)CS(=O)(=O)c1nc2ccccc2n1Cc1ccccn1	nt	nt	i	i	i	i
COc1cc(CNn2c(C)n[nH]c2=S)cc(Cl)c1OCc1ccc(F)cc1	13µM	i	i	i	i	i
O=S(=O)(c1ccccc1)N1CCC[C@@]2(CCN(Cc3cc(C(F)(F)F)cc(C(F)(F)F)c3)C2)C1	i	nt	i	nt	i	i
CCc1ccccc1NC(=O)C(C#N)Cc1cccnc1 (stereo not given)	i	-82	i[10 µM]	i	i	i
O=C(CCC(=O)N1CCN(C(=O)c2ccco2)CC1)c1ccc(F)cc1	nt	nt	?	i	i	i
CSCCC(N)C(=O)NC(CC(C)C)C(=O)NC(Cc1ccccc1)C(=O)O (stereo not given)	i	nt	nt	nt	i	i
CCN(CC)c1ccc(NC(=O)CCCCCN2C(=O)c3ccccc3C2=O)cc1	i	i	i	i	22µM	?
CCOC(=O)N1CCN(C(=O)/C=C/c2c(C)nn(-c3ccc(F)cc3)c2Cl)CC1	nt	nt	i	i	i	i
CCOC(=O)Cn1nnc(-c2ccccc2)n1	i	-100	i[10 µM]	i	i	i
